AI-2 QS modul – modulators of Vibrio harveyi AI-2 quorum sensing system | Vibrio harveyi JMH597 AI-2 luminescence/OD600 ratio, 9 h; stronger effect = lower value; strain lacks LuxN and CqsS sensors; 0 = neutral-control median | activity change, % at 7.5 µM | hit rate 0.4% among 300,000 | AID 2094; in the data active means activity change below about -75%, passing the limit was not always enough;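 further: luminescence divided by OD600 gain over 9 h not by final OD600 alone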
ALR H2O2 inh – blocks human ALR sulfhydryl oxidase activity. P55789. purified ALR, DTT oxidation, H2O2 HRP-luminol luminescence. inhibition, % (no concentration beside the values). hit rate 3.8% among 290,000;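 active means mean replicate inhibition above about 79%, with every replicate also reaching it, limit read from the data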
Target sequence (P55789 whole entry, looked up): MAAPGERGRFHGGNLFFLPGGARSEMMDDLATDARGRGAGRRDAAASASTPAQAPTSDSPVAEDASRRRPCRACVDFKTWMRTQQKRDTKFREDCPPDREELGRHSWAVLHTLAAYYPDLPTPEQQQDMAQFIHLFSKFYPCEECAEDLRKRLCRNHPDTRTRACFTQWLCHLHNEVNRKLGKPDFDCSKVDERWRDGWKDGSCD
CHT inh – inhibits the human high affinity choline transporter. Q9GZV3. CHT-expressing cells, membrane potential dye, choline response; stronger effect = lower value. B-score at 10 µM. hit rate 0.86% among 310,000. AID 488975;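 active means B-score over 3 SD under the library average, and starting fluorescence ratio not unusually high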;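 further: choline stimulus applied at its EC90 after an EC20 pre-addition; B-score computed on integrated fluorescence ratio after choline addition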
CHT allo act – allosterically activates the human high affinity choline transporter. hit rate 0.49% among 310,000. CHT-expressing cells, membrane potential dye, choline EC20; stronger effect = higher value; LV-AA mutant CHT in HEK293 cells. Q9GZV3. B-score at 10 µM. AID 488977;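 active means initial fluorescence not abnormally high and integrated response B-score, plate-corrected, over 3 SD above library mean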
PREPL inhibitor – inhibits the human prolyl oligopeptidase-like enzyme; recombinant PREPL, fluorescence polarization activity-based probe; inhibition, % at 5.96 µM; hit rate 0.68% among 320,000; in the data active means inhibition above about 43%
Each line names hits and unclear results; the compound was inactive in the other large screens. The list is not random: actives were taken first. Their share in the collection is about 5%.

COc1ccc(-c2nc(CS(=O)CC(=O)N3CCOCC3)c(C)o2)cc1OC (stereo not given)	ALR H2O2 inh 100
O=C(Nc1ccc(F)cc1)Nc1ccc(S(=O)(=O)N2CCCC2)cc1	none (no result: AI-2 QS modul, CHT inh, CHT allo act)
CC(C)c1ccc(NC2CCCN(C(=O)c3ccccc3-c3ncc[nH]3)C2)cc1 (stereo not given)	ALR H2O2 inh 88
COc1ccc(NC(=S)NC(=O)c2cncc(Br)c2)cc1	none
Cc1ccc(CNC(=O)COC(=O)c2ccc(Cl)c(N)c2)cc1	none (no result: ALR H2O2 inh)
CCOC(=O)N1CCC(NC(=O)CSCc2nc(-c3ccc(OCC)cc3)oc2C)CC1	ALR H2O2 inh 99
COc1ccccc1N(Cc1cc(=O)[nH]c2ccccc12)C(=O)C(C)C	none
O=C(Nc1cccc(S(=O)(=O)N2CCCC2)c1)c1cccc(S(=O)(=O)N2CCOCC2)c1	ALR H2O2 inh 97 (no result: AI-2 QS modul, CHT inh, CHT allo act)
Cc1c(N=Cc2ccccn2)c(=O)n(-c2ccccc2)n1C	ALR H2O2 inh 98.5
Cc1cccc(NC(=O)NCCN2CCN(c3ccccc3)CC2)c1C	none
CCN(CC)CCCNC(=O)c1oc2ccc(S(=O)(=O)N3CC(C)CC(C)C3)cc2c1C (stereo not given)	none
O=C(NCCCN1CCOCC1)c1ccc2nc(Cc3cccc(Cl)c3)oc2c1	none
O=C(NNC(=S)Nc1ccccc1)c1ccc(O)cc1	ALR H2O2 inh 99.0
O=C(COc1ccccc1)NCC(=O)N/N=C/c1ccc(Br)cc1	none
O=C(CNC(=O)c1ccc2c(c1)OCCO2)N/N=C/c1ccc(O)cc1O	none
O=C(c1ccc(NS(=O)(=O)c2ccc3[nH]c(=O)[nH]c3c2)cc1)N1CCN(c2ccccc2)CC1	none (no result: AI-2 QS modul, CHT inh, CHT allo act)
CC(=O)SC1CC(=O)N(c2c(C)cccc2C)C1=O (stereo not given)	none (no result: ALR H2O2 inh)
Cc1cc(N)c(NC2=CC(=O)CC(C)(C)C2)cc1C	ALR H2O2 inh 98
CC(=O)Nc1cccc(NC(=S)Nc2ccc(F)cc2F)c1	none
Cc1c(-c2ccccn2)c(=O)[nH]n1-c1ccc(F)cc1	none
Cc1cc(C(=O)OCC(=O)NCc2ccco2)c(C)n1-c1ccc(F)cc1	CHT inh -6.3
CCCC(=O)Nc1ccc(NC(=O)c2ccccn2)cn1	none
Cc1ccccc1N(C(=O)CS(=O)CC(=O)Nc1ccc(F)cc1)C(C)C(=O)NC(C)(C)C (stereo not given)	none
Cc1ccc(NC2c3ncccc3C(=O)N2C2CCCCC2)cc1 (stereo not given)	ALR H2O2 inh 96
CC(C)Nc1c(N)c(=O)oc2ccccc12	ALR H2O2 inh 92
O=C(O)C1CSC2(c3ccc(Br)cc3)CCC(=O)N12 (stereo not given)	none
Cc1csc(SCC(=O)Nc2nccs2)n1	none
COc1cc(CNc2ncc(-c3ccc(Cl)cc3)n2C)cc(OC)c1OC	ALR H2O2 inh 95
COc1cccc(NC(=O)c2oc3ccc(S(=O)(=O)N4CCOCC4)cc3c2C)c1	ALR H2O2 inh 82
O=C(CS(=O)(=O)c1ccccc1)Nc1nnc(Cc2ccccc2)s1	ALR H2O2 inh 87
Cc1ccc(C(C)C)c(OCC(=O)NNC(=O)Nc2ccccc2)c1	none
Cc1c(C(=O)O)c2cc(O)ccc2n1-c1ccccc1	ALR H2O2 inh 80.3
COc1ccc(Cl)cc1NS(=O)(=O)c1cccc(C(=O)NCCCN2CCCC2=O)c1	none
Cc1nnc2sc(SCc3ccccc3)nn2c1=O	none
Cc1ccnc(NC(=O)CN2C(=O)c3ccccc3S2(=O)=O)c1	none
c1ccc(N2CCN(c3ncccn3)CC2)cc1	ALR H2O2 inh 97.7
CCCCN(CCCNC(=O)c1c(C)cc(=O)oc1C)c1ccccc1	ALR H2O2 inh 99.1
COc1ccc(NC(=O)c2ccc([N+](=O)[O-])o2)cc1	none
COc1ccc(NC2CCCN(C(=O)CN3CCOC3=O)C2)cc1 (stereo not given)	ALR H2O2 inh 98
CCN1CCSc2ccc(C(=O)NCc3ccccc3C)cc21	ALR H2O2 inh 90
Nc1ccccc1-c1nnc(SCC(=O)Nc2ccccc2OC(F)F)[nH]c1=O	none (no result: AI-2 QS modul, CHT inh, CHT allo act)
COc1ccc(/C=N/NC(=O)Cn2nnc3ccccc32)cc1OC	AI-2 QS modul -92
COc1ccc(CCC(=O)OCC(=O)c2c(N)n(CC(C)C)c(=O)n(C)c2=O)cc1	none
COc1cc2ccccc2cc1C(=O)Nc1ccc2oc(=O)ccc2c1	none
O=C(NCC(=O)N(c1cccnc1)C(C(=O)NC1CCCCC1)c1ccccc1F)c1ccco1 (stereo not given)	none
CCOC(=O)/C(=N\Nc1ccccc1Cl)N1CCN(C)CC1	ALR H2O2 inh 98
C/C(=N\NC(=O)CC(C)C)c1ccc(Cl)c(Cl)c1	none
Cc1ccc(Cn2ccsc2=NC(=O)CCl)cc1	ALR H2O2 inh 97
CC(=O)c1ccccc1NC(=O)c1ccc(OCc2c(C)noc2C)cc1	none (no result: AI-2 QS modul, CHT inh, CHT allo act)
CCC(C)c1c(O)nc(SCc2ccccc2)[nH]c1=O (stereo not given)	ALR H2O2 inh 99
O=C(Nc1cccc(-c2cn3ccccc3n2)c1)c1ccccc1	ALR H2O2 inh 95.4
CC1(C)CC(=O)C2=C(C1)Nc1ccccc1NC2c1cccc(F)c1 (stereo not given)	ALR H2O2 inh 99 (no result: PREPL inhibitor)
CC(C)c1ccc(/C=c2\sc3nc(-c4ccncc4)nn3c2=O)cc1	ALR H2O2 inh 87
Cc1cccc(/C=N/NC(=O)c2ccc3c(c2)OCCO3)c1O	none
Nc1nnc(-c2ccc(F)cc2)s1	none
COc1cc(/C=N/NC(=O)COc2c(C)cc([N+](=O)[O-])cc2C)ccc1OC(=O)c1ccccc1	PREPL inhibitor 70.5
COc1ccc(-c2nc(CS(=O)CC(=O)NC3CCCC(C)C3C)c(C)o2)cc1OC (stereo not given)	ALR H2O2 inh 99 (no result: AI-2 QS modul)
C=COC(=O)CSc1snc(SCC(=O)OC)c1C#N	ALR H2O2 inh 99
N=c1sccn1CC(=O)Nc1ccc(SC(F)F)cc1	ALR H2O2 inh 98
COc1ccc(N2CCN(C(=O)CCC(=O)NNc3nc4ccccc4c4nc(C)nn34)CC2)cc1	ALR H2O2 inh 99
CSc1nnc(C(C)c2ncc(C(F)(F)F)cc2Cl)n1C (stereo not given)	none
O=C(O)CN1C(=O)/C(=C\c2cn(-c3ccccc3)nc2-c2ccccc2)SC1=S	none
O=C(COc1ccc(Nc2ccccc2)cc1)OCC(=O)N1CCCCC1	none (no result: ALR H2O2 inh)
O=C(O)c1ccc(Cl)c(S(=O)(=O)Nc2ccccc2Cc2ccccc2)c1	none
COc1cccc(-c2nc(CS(=O)(=O)CC(=O)N3CCc4ccccc4C3)c(C)o2)c1	none

Bioassay records: PubChem, several laboratories
